For orientation: AC50 means the concentration at which the activity in the assay is half-maximal.

Each structure is given as a SMILES string. Activity calls are given as the source filed them. How the source made its calls: active means hit-call score of the fitted dose curve at least 0.9, where 1 is the maximum; inactive means score below 0.9.

Sequence of Estrogen receptor (Homo sapiens) (P03372 whole entry, looked up): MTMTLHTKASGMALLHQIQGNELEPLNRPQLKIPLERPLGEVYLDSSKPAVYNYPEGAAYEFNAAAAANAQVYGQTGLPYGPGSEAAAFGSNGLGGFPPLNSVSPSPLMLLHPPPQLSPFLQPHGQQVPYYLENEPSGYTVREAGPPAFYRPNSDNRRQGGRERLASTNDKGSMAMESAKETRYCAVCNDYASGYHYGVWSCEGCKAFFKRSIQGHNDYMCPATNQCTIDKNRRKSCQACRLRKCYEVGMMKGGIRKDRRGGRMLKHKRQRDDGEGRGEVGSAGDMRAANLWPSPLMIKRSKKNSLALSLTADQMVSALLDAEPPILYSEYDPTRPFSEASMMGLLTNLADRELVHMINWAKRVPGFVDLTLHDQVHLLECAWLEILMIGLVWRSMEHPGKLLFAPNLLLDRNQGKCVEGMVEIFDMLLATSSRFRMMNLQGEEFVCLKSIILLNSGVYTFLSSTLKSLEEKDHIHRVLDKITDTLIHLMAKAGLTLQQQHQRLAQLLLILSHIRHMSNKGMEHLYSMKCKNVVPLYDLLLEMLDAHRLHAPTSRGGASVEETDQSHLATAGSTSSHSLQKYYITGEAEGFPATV

The target in this assay is Estrogen receptor (Homo sapiens) (UniProt P03372). Kind of assay: OT_ERa_GFPERaERE_0480: Odyssey Thera (OT) 8-hour HeLa Transcription Induction Assay for Estrogen Receptor (AID 2283381). How it is done:
OT_ERa_GFPERaERE_0480 is a cell-based, single-readout assay that uses HeLa, a human cervix cell line, with measurements taken at 8 hours after chemical dosing in a 384-well plate.OT_ERa_GFPERaERE_0480 is one of one assay component(s) measured or calculated from the OT_ERa_GFPERaERE_0480 assay. It is designed to make measurements of fluorescent protein induction, a form of inducible reporter, as detected with optical microscopy: fluorescence microscopy signals by Microscopy technology.Data from the assay component OT_ERa_GFPERaERE_0480 was analyzed into 1 assay endpoint. This assay endpoint, OT_ERa_EREGFP_0480, was analyzed in the positive analysis fitting direction relative to DMSO as the negative control and baseline of activity. Using a type of inducible reporter, measures of receptor for gain-of-signal activity can be used to understand the reporter gene at the pathway-level as they relate to the gene ESR1. Furthermore, this assay endpoint can be referred to as a primary readout, because the performed assay has only produced 1 assay endpoint. To generalize the intended target to other relatable targets, this assay endpoint is annotated to the nuclear receptor intended target family, where the subfamily is steroidal.
All assay endpoints are quantified using high content image analysis algorithms.
As for `Cc1c(C)c2c(c(C)c1O)CCC(C)(COc1ccc(CC3SC(=O)NC3=O)cc1)O2` (stereo unspecified), the outcome was inactive.

As to `CC(C)c1cccc(C(C)C)c1`, the compound was classed as inactive.

With `O=Cc1ccccc1C=O`, the compound was called inactive.

Regarding `O=C(O)c1[nH]n(-c2ccc(S(=O)(=O)O)cc2)c(=O)c1N=Nc1ccc(S(=O)(=O)O)cc1`, the outcome was inactive.

In the case of `O=C(N[C@@H](c1ccccc1)[C@@H]1CCCCN1)c1cccc(C(F)(F)F)c1Cl`, the outcome was inactive.

With `CC1=C(C)S(=O)(=O)CCS1(=O)=O`, the call was inactive.

With `CCCCc1nc2cccnc2n1Cc1ccc(-c2ccccc2-c2nnn[nH]2)cc1`, the result was inactive.

For `CCCCCCCCCC[N+](C)(C)[O-]`, the result was inactive.

Take `Cc1ccc(C(C)(C)C)c(O)c1`: the result was inactive.

For `CN(C)C(=O)NC1(c2ccccc2)CCN(CCC[C@]2(c3ccc(Cl)c(Cl)c3)CCCN(C(=O)c3ccccc3)C2)CC1`, the result was inactive.

Regarding `NC1CCCCC1`, the compound was called inactive.

In the case of `Cc1ccc(-c2cc(C(F)(F)F)nn2-c2ccc(S(N)(=O)=O)cc2)cc1`, the compound was called inactive.

Take `COc1ccc(C(=O)Nc2nc3ccccc3c(NCc3ccccc3)c2C#N)cc1`: the result was inactive.

As to `OCC(CO)n1cnc(-c2ccc(F)cc2)c1-c1ccnc(Oc2ccccc2)n1`, the compound was classed as inactive.

With `CCc1nc(N)nc(N)c1-c1ccc(Cl)cc1`, the result was inactive.

For `O=[Si]=O`, the compound was classed as inactive.

Consider `CS(=O)(=O)c1ccc([C@@H](C[C@H]2CCC(=O)C2)C(=O)Nc2cnccn2)cc1Cl`, for which the compound was classed as inactive.

As to `CN(C)CCCN(C)CCCN(C)C`, the outcome was inactive.

For the compound `CCC(C)N(C)C(=O)c1cc2ccccc2c(-c2ccccc2Cl)n1` (stereo unspecified), the compound was called inactive.

In the case of `CCCCCCCCCCCCCCCCO`, the compound was called inactive.

Regarding `CCCCCCCCCCCCCCOS(=O)(=O)O`, the AC50 is 92.3 µM (active).

On to `CSc1ccc(Oc2ccc(S(N)(=O)=O)cc2CN(C)C)cc1C`, for which the result was inactive.

In the case of `Nc1nc(=S)c2[nH]cnc2[nH]1`, the result was inactive.

As to `NC(=Nc1ccccc1)Nc1ccccc1`, the result was inactive.

Take `COC(=O)CCC(=O)OC`: the outcome was inactive.

Regarding `O=C(O)CN(CC(=O)O)CC(=O)O`, the call was inactive.

For the compound `O=C(O)CC(O)(CC(=O)O)C(=O)O`, the call was inactive.

As for `O=C(NS(=O)(=O)/C=C/c1cccs1)c1ccc(F)cc1Br`, the outcome was inactive.

In the case of `CCCCCCC(CCCCCCCCCCC(=O)OCC(COC(C)=O)OC(C)=O)OC(C)=O` (stereo unspecified), the compound was called inactive.

Take `Oc1ccc(O)cc1`: the outcome was inactive.

With `c1ccc2occc2c1`, the outcome was inactive.

In the case of `CC(C)OC(=O)C(C)(C)Oc1ccc(C(=O)c2ccc(Cl)cc2)cc1`, the compound was classed as inactive.

Consider `CC1(C)C(=O)NC(=O)N1CO`, for which the compound was classed as inactive.

As for `O=C1CCCCC1`, the call was inactive.

Regarding `COc1ccc(OC(F)(F)F)cc1CN[C@H]1CCCN[C@H]1c1ccccc1`, the half-maximal activity concentration (AC50) was 85.4 µM (active).

As to `CCCCCCCC(=O)OC`, the compound was called inactive.

Values taken from PubChem BioAssay (EPA / NIEHS).
